Results as given in PubChem BioAssay (NCATS).
Records with an inconclusive call do not appear. Active and inactive are the calls of the source. Calls follow the shape of the dose curve; as a rule, active = well fitted inhibition curve with a large enough effect; inconclusive = small, poorly fitted or top-dose-only effect; inactive = flat fitted curve, though single readings scatter. Where a SMILES comes first, the peptide text is derived from it. The star is where a group is joined. βNA = c1ccc2cc(N*)ccc2c1; Cbz = O=C(OCc1ccccc1)*

Legend:
Assay in all cases: Cytotoxic Profiling of Annotated Libraries Using Quantitative High-Throughput Screening (AID 1296008); also: nearly all actives have a fitted effect of over 60% in size
Conditions in all cases: Five cell lines viability, CellTiter-Glo ATP luminescence, 48-72 h; max response: stronger effect = lower value
CRL-7250 = normal cell line; test system: CRL-7250
Summary of the method: (§1)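 Compounds were pin-transferred onto cells and incubated 48 or 72 hr at 37 degree Celsius, 95% humidity. CellTiter-Glo was added, plates sat 10 min at room temperature, then ATP-coupled luminescence was imaged as the viability read-out.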

HEK293 = test system: HEK293
Summary of the method: as §1

HaCat = test system: HaCat
Summary of the method: as §1

KB-3-1 = test system: KB-3-1
Summary of the method: as §1

NIH3T3 = test system: NIH3T3
Summary of the method: as §1

Measured: max response
% is scaled to controls: 0 for no effect and ±100 for the full control effect.

COc1cc(C2OCC3(O)C(c4ccc(O[C@@H]5O[C@H](CO)[C@@H](O)[C@H](O)[C@H]5O)c(OC)c4)OCC23O)ccc1O (stereo not given in full)
inactive: CRL-7250 | HEK293 -0.768% | HaCat | KB-3-1 7.65% | NIH3T3

O=C(C[C@@H]1C(C(=O)O)=CO[C@@H](O[C@@H]2O[C@H](CO)[C@@H](O)[C@H](O)[C@H]2O)/C1=C\CO)OCCc1ccc(O)c(O)c1
inactive: CRL-7250 -2.34% | HEK293 2.23% | HaCat | KB-3-1 9.2% | NIH3T3

N#CN1CCC[C@@H](n2nc(-c3ccc(Oc4ccc(F)cc4F)cc3)c(C(N)=O)c2N)C1
inactive: CRL-7250 -1.33% | HEK293 -4.05% | HaCat | KB-3-1 | NIH3T3 1.04%

COc1c(O[C@@H]2O[C@H](CO)[C@@H](O)[C@H](O)[C@H]2O)c(CCC(=O)O)cc2ccoc12
inactive: CRL-7250 -9.14% | HEK293 -0.3% | HaCat | KB-3-1 2.96% | NIH3T3 0.4%

CCCCNc1nc(N)c2[nH]c(=O)n(Cc3ccc(OCCN(C)C)nc3)c2n1
inactive: CRL-7250 -6.94% | HEK293 -20.1% | HaCat | KB-3-1 | NIH3T3 inactive; activator

CC(C)=CCc1c(O)cc2oc3cc(C)cc(O)c3c2c1C
inactive: CRL-7250 2.07% | HEK293 -2.32% | HaCat | KB-3-1 -6.44% | NIH3T3 3.67%

COc1cc2c(c(OC)c1O)C(c1ccc(O)cc1)C1C(=O)OC3C(COC(=O)C1=C2)OC(CO)(OC1OC(COC(=O)/C=C/c2ccc(OC4OC(C)C(O)C(O)C4O)cc2)C(O)C(O)C1O)C3O (stereo not given)
inactive: CRL-7250 2.78% | HEK293 -18.4% | HaCat | KB-3-1 -2.91% | NIH3T3

C/C=C1/[C@H](O[C@@H]2O[C@H](CO)[C@@H](O)[C@H](O)[C@H]2O)OC=C(C(=O)OC)[C@H]1CC(=O)OCCc1ccc(O)c(O)c1
inactive: CRL-7250 -12.9% | HEK293 -8.69% | HaCat | KB-3-1 4.42% | NIH3T3

C=CC1(C)CC=C2C(CCC3C(C)(C(=O)O)CCCC23C)C1 (stereo not given)
inactive: CRL-7250 4.68% | HEK293 -4.6% | HaCat | KB-3-1 7.47% | NIH3T3 -6.29%

C[C@]12CC[C@@H]3c4ccc(O)cc4CC[C@H]3[C@@H]1C[C@@H](O[C@@H]1O[C@H](C(=O)O)[C@@H](O)[C@H](O)[C@H]1O)[C@@H]2O
inactive: CRL-7250 2.29% | HEK293 -7.39% | HaCat | KB-3-1 4.13% | NIH3T3 -7.98%

CN(C)c1ccc(C2O[C@@H](c3ccccc3)C[C@H](c3ccccc3)O2)cc1 (stereo not given in full)
inactive: CRL-7250 | HEK293 -10.1% | HaCat | KB-3-1 | NIH3T3 4.55%

COc1ccc(-n2c(SCC#N)nc3sc4c(c3c2=O)CCCC4)cc1
inactive: CRL-7250 1.37% | HEK293 3.85% | HaCat | KB-3-1 9.32% | NIH3T3 4.07%

C=C1CC/C=C(/CO)C(=O)C[C@@H]2[C@@H]1C[C@@]2(C)COC(C)=O
inactive: CRL-7250 | HEK293 -4.3% | HaCat | KB-3-1 5.17% | NIH3T3

O=C(O)CC(CCc1ccccc1)OC1OC(CO)C(O)C(O)C1O (stereo not given)
inactive: CRL-7250 -6.12% | HEK293 -5.21% | HaCat | KB-3-1 | NIH3T3

CCOC(=O)CSc1nc2c(sc3ccccc32)c(=O)n1CCCN1CCCC1
inactive: CRL-7250 | HEK293 -12.6% | HaCat | KB-3-1 | NIH3T3

CC1CCCCCCCc2cc(O)cc(O)c2C(=O)O1 (stereo not given)
inactive: CRL-7250 | HEK293 0.839% | HaCat | KB-3-1 | NIH3T3 0.752%

CC(=O)O[C@@H]1[C@H](O[C@@H]2O[C@H](CO)[C@@H](O)[C@H](O)[C@H]2O)[C@@H](O[C@@H]2O[C@@H](C)[C@H](O)[C@@H](O[C@@H]3O[C@H](CO)[C@@H](O)[C@H](O)[C@H]3O)[C@H]2O)[C@H](OC(=O)[C@]23CCC(C)(C)C[C@H]2C2=CCC4[C@@]5(C)C[C@H](O)[C@H](O[C@@H]6O[C@H](C(=O)O)[C@@H](O)[C@H](O)[C@H]6O)[C@@](C)(C(=O)O)C5CC[C@@]4(C)[C@]2(C)CC3)O[C@@H]1C (stereo not given in full)
inactive: CRL-7250 -5.6% | HEK293 -5.4% | HaCat | KB-3-1 | NIH3T3

CC(C)(O)C1CC=C(C(=O)OC[C@H]2O[C@@H](Oc3cc(C(=O)O)cc(O)c3O)[C@H](O)[C@@H](O)[C@@H]2O)CC1 (stereo not given in full)
inactive: CRL-7250 1.76% | HEK293 3.21% | HaCat | KB-3-1 | NIH3T3

C=C1CCC2[C@](C)(CO)CCC[C@@]2(C)[C@@H]1CCC1=CCOC1=O (stereo not given in full)
inactive: CRL-7250 -10.5% | HEK293 -0.138% | HaCat | KB-3-1 5.6% | NIH3T3 -5.66%

COc1cc(/C=C/C(=O)OC[C@H]2O[C@@H](OC3OC=C(C(=O)O)C4C(O)CC(C)(O)C34)[C@H](O)[C@@H](O)[C@@H]2O)cc(OC)c1O (stereo not given in full)
inactive: CRL-7250 -14.2% | HEK293 -83.6% | HaCat | KB-3-1 9.94% | NIH3T3 4.03%

C=C1CC2C(C)(CCC(=O)O)C(C(C)(C)O)CCC2(C)C2(C(=O)OC)C(=O)C(C)(O)C(=O)C12C (stereo not given)
inactive: CRL-7250 -12.5% | HEK293 -13.4% | HaCat | KB-3-1 1.2% | NIH3T3 0.874%

C/C=C1/[C@H](O[C@@H]2O[C@H](CO)[C@@H](O)[C@H](O)[C@H]2O)OC=C2C(=O)O[C@@H]3C[C@@H](C(C)CO)[C@H](COC(=O)C[C@H]21)[C@H]3C (stereo not given in full)
inactive: CRL-7250 3.26% | HEK293 -21.8% | HaCat | KB-3-1 | NIH3T3 1.25%

C/C=C(/C)C(=O)OC1CC(C)(C)CC2C3=CCC4C5(C)CCC(OC6OC(C)C(OC7OC(C(=O)O)C(O)C(OC8OC(CO)C(O)C(O)C8OC8OC(CO)C(O)C(O)C8O)C7O)C(O)C6O)C(C)(C)C5CCC4(C)C3(C)C(OC(=O)/C=C/C=C/C=C/CCC)C(OC(C)=O)C12CO (stereo not given)
inactive: CRL-7250 3.68% | HEK293 2.77% | HaCat | KB-3-1 | NIH3T3

Cc1cc(C)c2nc(-c3ccccn3)cc(C(=O)Nc3ccc(S(=O)(=O)Nc4onc(C)c4C)cc3)c2c1
inactive: CRL-7250 -3.09% | HEK293 -20.7% | HaCat | KB-3-1 1.46% | NIH3T3 1.48%

COC(=O)C1(O)C(OC(C)=O)CCC2C3(CC(c4ccoc4)OC3=O)C(C)=CCC21C(=O)OC (stereo not given)
inactive: CRL-7250 -2.77% | HEK293 4.98% | HaCat | KB-3-1 9.04% | NIH3T3

CC1=CCC2C(C)(C)CCCC2(C)C1CC12OC1C(O)C(CO)=CC2O (stereo not given)
inactive: CRL-7250 3.52% | HEK293 -6.22% | HaCat -4.23% | KB-3-1 9.42% | NIH3T3

COc1cncc(C#Cc2ccccn2)c1
inactive: CRL-7250 4.39% | HEK293 2.17% | HaCat | KB-3-1 -1.99% | NIH3T3 -3.14%

COc1c2cc(c(O)c1OC)CCCCC(O)CCc1ccc(O)c-2c1 (stereo not given)
inactive: CRL-7250 -1.76% | HEK293 -0.95% | HaCat | KB-3-1 2.35% | NIH3T3 -4.18%

COc1cc(/C=C/C(=O)O[C@@H]2C[C@@](O)(C(=O)O)C[C@@H](O)[C@@H]2O)ccc1O
inactive: CRL-7250 -0.566% | HEK293 0.393% | HaCat -12% | KB-3-1 0.239% | NIH3T3

CC1CCC2(C(=O)O)CCC3(C)C(=CCC4C5(C)C[C@@H](O)[C@@H](O)C(C)(CO)C5CCC43C)C2C1(C)O (stereo not given in full)
inactive: CRL-7250 -2.68% | HEK293 -0.908% | HaCat | KB-3-1 | NIH3T3

CC1(C)CCC[C@@]2(C)[C@H]1[C@H](O)C=C(CO)[C@]2(O)CO
inactive: CRL-7250 -0.0206% | HEK293 -0.502% | HaCat | KB-3-1 6.19% | NIH3T3 -5.75%

CC(C)CC(NC(=O)OCc1ccccc1)C(=O)NC(CC(C)C)C(=O)NC(CCC(=O)O)C(=O)Nc1ccc2ccccc2c1 (stereo not drawn) (Cbz-Leu-Leu-Glu-βNA; configuration not given here)
inactive: CRL-7250 -12.3% | HEK293 -0.688% | HaCat | KB-3-1 | NIH3T3

COc1cc(Nc2nc3c(s2)CCCC3c2ccccc2)ccc1-n1cnc(C)c1 (stereo not given)
inactive: CRL-7250 | HEK293 3.81% | HaCat -4.18% | KB-3-1 -3.56% | NIH3T3

COC1CC(O[C@H]2CC[C@@]3(C)C(=CC[C@]4(O)C3[C@H](O)[C@@H](O)[C@]3(C)[C@@H]([C@H](C)O)CC[C@@]34O)C2)OC(C)C1OC1CC(OC)C(OC2CC(OC)C(OC3OC(C)C(OC4OC(CO)C(O)C(O)C4O)C(OC)C3O)C(C)O2)C(C)O1 (stereo not given in full)
inactive: CRL-7250 -21.7% | HEK293 -82.7% | HaCat | KB-3-1 2.22% | NIH3T3 -54.6%

COc1cc(O)c(C(=O)O)c(CCc2ccccc2)c1
inactive: CRL-7250 -1.14% | HEK293 -6.57% | HaCat | KB-3-1 9.04% | NIH3T3 -0.163%

C=C(CCO)C(=O)OCC1OCC(OC(=O)C(=C)CCO[C@@H]2O[C@H](CO)[C@@H](O)[C@H](O)[C@H]2O)C(O)C1O (stereo not given in full)
inactive: CRL-7250 -6.14% | HEK293 0.294% | HaCat | KB-3-1 4.34% | NIH3T3 -5.54%

C=C(CC/C=C(\C)C(=O)O)C1(O)CC=C(C)CC1 (stereo not given)
inactive: CRL-7250 2.5% | HEK293 4.47% | HaCat | KB-3-1 | NIH3T3

Nc1ccc(-n2nc(C(F)(F)F)cc2C(F)(F)F)cc1
inactive: CRL-7250 1.57% | HEK293 -3.16% | HaCat | KB-3-1 7.09% | NIH3T3

COc1cc(C(=O)OC[C@H]2O[C@@H](OC(C)(C)C(=O)O)[C@H](O)[C@@H](O)[C@@H]2O)cc(OC)c1O
inactive: CRL-7250 -2.21% | HEK293 -6.34% | HaCat | KB-3-1 | NIH3T3
